Compound activity (PubChem BioAssay)
Pf growth 96h = P. falciparum growth inhibition at 96 hour, primary screen for plastid delayed-death inhibitors. P. falciparum luciferase reporter growth, 96 h. Potency, µM (titrated, usually from 28.7 µM), inactives show top-dose activity change, negative = inhibition, most hits filed as inhibitors. 6.9% of 320,000 active. AID 504834; note: potency is the fitted concentration of half-maximal effect; % is set by controls: 0 for no effect and ±100 for the full control effect
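Luminescence readout: decreased luciferase signal marks inhibited growth of reporter-expressing P. falciparum in infected red cells (2% hematocrit, 0.05% parasitemia final), exposed to compound two generations (96 h, 37 C, 5% CO2).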
LmPK inhibitor = blocks Leishmania mexicana pyruvate kinase activity | Q27686 | purified LmPK, Kinase-Glo ATP luminescence, 1 h | Potency, µM (doses to about 57.5 µM), inactives show at the highest dose activity change, negative = inhibition, usual class: inhibitors | 0.37% of 290,000 active; note: potency is the fitted concentration of half-maximal effect; % is set by controls: 0 for no effect and ±100 for the full control effect
Target sequence (Q27686 whole entry, looked up): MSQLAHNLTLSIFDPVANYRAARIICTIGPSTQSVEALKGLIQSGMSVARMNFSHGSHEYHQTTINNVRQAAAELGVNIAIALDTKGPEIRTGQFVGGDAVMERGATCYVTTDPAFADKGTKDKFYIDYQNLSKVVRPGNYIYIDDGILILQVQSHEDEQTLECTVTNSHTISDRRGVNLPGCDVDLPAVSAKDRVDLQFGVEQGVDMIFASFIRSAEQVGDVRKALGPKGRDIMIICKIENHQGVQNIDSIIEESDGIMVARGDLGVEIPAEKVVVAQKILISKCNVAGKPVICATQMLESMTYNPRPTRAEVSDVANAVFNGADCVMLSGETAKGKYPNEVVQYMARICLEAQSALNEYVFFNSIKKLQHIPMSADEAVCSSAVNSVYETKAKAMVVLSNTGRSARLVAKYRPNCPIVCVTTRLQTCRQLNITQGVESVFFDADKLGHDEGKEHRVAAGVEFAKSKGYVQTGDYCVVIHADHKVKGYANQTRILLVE
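Purified LmPK (0.1 nM) converted ADP (0.1 mM) to ATP with PEP (0.5 mM) in imidazole buffer pH 7.2 with KCl and MgCl2, 1 h at room temperature. ATP was read by Kinase-Glo luminescence; data normalized to uninhibited and no-enzyme controls.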
Shiga toxin inh = blocks Shiga toxin action in Vero cells | 9.2% of 290,000 active | inhibition, % at 38.7 µM | Vero cells, Shiga toxin protein synthesis inhibition reporter; in the data active = inhibition mostly above about 28%, no sharp cut-off; inactive = mostly below about 43%; note: 0% is about no effect
CHX counter = counter-screen hit for Shiga toxin inhibitors, cycloheximide; cell reporter, cycloheximide protein synthesis inhibition counterscreen; max response, %; 12% of 300,000 active; AID 2314; in the data active = max response mostly above about 13%, no sharp cut-off; inactive = mostly below about 14%; note: read at 38.3 µM for the half of the compounds with a filed dose; 0% is about no effect
Pf growth 48h = inhibits P. falciparum growth in the first generation, 48 h; 5.9% of 310,000 active; Potency, µM (highest dose often 28.7 µM), without a hit: top-dose activity change, negative = inhibition, most hits filed as inhibitors; P. falciparum luciferase growth in erythrocytes, 48 h; AID 504832; note: potency is the fitted concentration of half-maximal effect; % is set by controls: 0 for no effect and ±100 for the full control effect
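Cell-based growth assay: transgenic P. falciparum expressing firefly luciferase, cultured in red cells within RPMI 1640 containing 0.5% w/v Albumax, 24 mM bicarbonate and gentamycin. A drop in luciferase activity indicates inhibition.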
Active calls of the source: *; ? = inconclusive; · = no result given. Rows were chosen to be rich in hits. Some 22% of all compounds tested hit in one or more screens of this group. Unless noted, calls come from the whole dose curve; as a rule, active = well fitted inhibition curve with a large enough effect; inconclusive = small, poorly fitted or top-dose-only effect, or another doubt; inactive = no such curve, though single readings can be large or run the other way.

SMILES	Pf growth 96h	LmPK inhibitor	Shiga toxin inh	CHX counter	Pf growth 48h
CCC(=O)N(Cc1ccco1)c1nc(C(=O)Nc2ccc(Cl)cc2)c(C)s1	28%	0%	54*	33*	-4%
CCOc1cc(/C=N/NC(=O)CCc2n[nH]c(=O)[nH]c2=O)ccc1O	38%	-2%	-6	1	8%
COc1ccc([N+](=O)[O-])cc1N(CC(=O)O)S(C)(=O)=O	-16%	-4%	24	-1	5%
O=C(CCS(=O)(=O)c1ccccc1)Nc1ccc2c(c1)OCO2	?	-3%	112*	55*	78%
CC(C)(C)c1ccc(/C=N/NC(=O)C2CCCC2)cc1	?	0%	133*	51*	-23%
C[C@@H](C(=O)Nc1ccc2ccccc2c1)[C@H]1C[C@]1(C)[C@H](NC(=O)c1cnccn1)c1ccccc1	1.5µM*	-1%	-14	-1	2.9µM*
CCOc1ccc(S(=O)(=O)N2CCC(C(=O)NCc3ccncc3)CC2)cc1C	20%	-1%	3	-4	-1%
CCOc1ccc(C2N(c3ccc(F)cc3)C(=O)C3CCCN32)cc1 (centres undefined)	4.1µM*	-1%	4	-2	·
CC(C)(C)c1ccc(C(=O)N/N=C/c2cccc(Cl)c2)cc1	13µM*	2%	27	20	·
O=C(CN(Cc1ccco1)S(=O)(=O)c1cccs1)Nc1ccccc1C(F)(F)F	?	-3%	42*	24*	-6%
C/C(=N\NC(=O)CC(C)C)c1ccc(N2CCCCC2)cc1	45%	7%	71*	26*	37%
O=C1C=CC(O)(c2cc(=O)c3c(O)cc(O)cc3o2)C=C1	15µM*	-5%	93*	45*	9.3µM*
Cn1nc(Oc2ncc(C(F)(F)F)cc2Cl)cc1C(F)(F)F	26%	8%	18	14	307%
Cc1c(-c2ccccc2)nc2ccccc2c1C(=O)O	-5%	2%	-6	-2	-2%
Nc1nonc1C(=O)N/N=C\c1cc2c(cc1Cl)OCO2	-13%	-14%	42*	44*	0%
CCCCCCN(C(=O)CCCCCN1C(=O)NC(c2ccc(-c3ccccc3)cc2)C(C(=O)OCc2ccccc2)=C1C)C(C(=O)NCCCC)c1ccc(O)c(C(=O)OC)c1 (centres undefined)	2.1µM*	1%	-1	-1	2.1µM*
CCOc1ccc(CCNC(=O)CCn2ccc3cc(S(=O)(=O)N4CCCC4)ccc32)cc1	?	10%	2	-3	?
c1ccc(-c2nnc(CN3CCN(C(c4ccccc4)c4ccccc4)CC3)o2)cc1	9.3µM*	17%	5	4	-41%
Cc1cc(C(=S)N2CCOCC2)c(C)n1-c1ccc(Cl)cc1	8%	2%	19	10	?
CCC(Sc1nc(-c2ccccc2)c(C#N)c(=O)[nH]1)C(=O)Nc1nnc(C)s1 (centres undefined)	18%	1%	-6	1	-1%
O=C(Nc1ccc(NC(=O)c2sc3ccccc3c2Cl)cc1)c1ccco1	25%	1%	-11	-6	-18%
Cc1cccn2cc(-c3ccc(Cl)cc3)nc12	388%	?	62*	45*	16%
COc1ccc(C(=O)Nc2ccc(F)cc2F)cc1OC	?	-10%	-13	13	31%
CC1CCCC(NC(=O)c2cccc(S(=O)(=O)N3CCCCC3)c2)C1C (centres undefined)	?	-3%	-4	-4	?
N#CCSc1ncnc2ccccc12	-26%	-1%	-4	1	-13%
SMILES	Pf growth 96h	LmPK inhibitor	Shiga toxin inh	CHX counter	Pf growth 48h
CC1(C)CN=C(Nc2ccccc2C(F)(F)F)S1	6%	-2%	30	-1	72%
Cn1c(-n2cccc2)c(-c2c(-c3ccccc3)[nH]c3c2c(=O)[nH]c(=O)n3C)c(=O)[nH]c1=O	16%	·	·	·	-13%
CCOC(=O)c1cn(Cc2ccc(C)cc2)c2cc(F)ccc2c1=O	?	-3%	-6	-2	?
O=C(Nc1ccccc1)N1CCCC(c2nc(-c3cccs3)no2)C1 (centres undefined)	·	-1%	80*	19*	21%
COc1ccccc1-c1cc2ccccc2[nH]1	74%	1%	69*	38*	52%
COc1ccc2oc(=O)c(-c3cn4ccc(C)cc4n3)cc2c1	?	3%	28	23*	61%
CSc1nsc(SCC(=O)Nc2ccc3c(c2)OCCO3)n1	·	6%	94	41*	191%
COC(=O)Cc1ccc(NC(=O)c2ccc(NC(=O)c3ccco3)cc2)cc1	?	0%	25	8	-5%
N#CC1=C(N)Oc2n[nH]c(-c3cccnc3)c2C1c1ccc([N+](=O)[O-])o1 (centres undefined)	?	4%	54	20*	-7%
Cn1cc(CNC(=O)Nc2ccc3c(c2)OCO3)cn1	-3%	1%	27	15*	54%
COC(=O)C(C)(C)ONC(=O)Nc1ccccc1Cl	-2%	10%	12	7	12%
Cc1cc(C)c2c(N)c(C(=O)NCC3CCCCC3)sc2n1	·	3%	130*	35*	4%
CCC(C)(C)N(C(=O)CCC(=O)Nc1cc(C)on1)C(C(=O)NC(C)(C)C)c1ccc(OC)cc1 (centres undefined)	3%	5%	-19	-4	?
Cc1c(N2C(=O)CSC2c2ccco2)c(=O)n(-c2ccccc2)n1C (centres undefined)	26%	0%	-6	7	21%
COC(=O)CN(C#N)c1nc(NC(C)C)nc(OC)n1	?	0%	-3	-4	0%
Cc1nn(CC(=O)Nc2ccc(N3CCOCC3)cc2)c(C)c1Cl	-17%	-5%	35	8.8*	15%
CCn1c(-c2ccco2)nc2ccccc21	-4%	-7%	77*	26*	65%
CCS(=O)(=O)c1ccc2oc(Nc3cccc(OC)c3)nc2c1	32%	-11%	41	20*	109%
O=C(NCc1ccccc1Cl)c1ccc(CSc2nc3ccncc3[nH]2)cc1	?	4%	-5	-4	12µM*
O=C(N/N=C/c1ccc(N2CCCCC2)o1)C(O)(c1ccccc1)c1ccccc1	?	-1%	-4	1	13µM*
O=C(N/N=C/c1cc(Br)c(O)c(Br)c1)c1cccnc1	19%	4%	19	9	29%
COc1cc(/C=N/Nc2nc3ccccc3s2)cc([N+](=O)[O-])c1O	-1%	-7%	56*	19*	-1%
CCOCCCNC(=O)c1cc2c(=O)[nH]c3ccccc3c2s1	0%	-3%	4	0	?
O=C(CSc1nnc(NC(=O)c2c(F)cccc2F)s1)NC1CC1	?	0%	-3	-5	18%
